From PubChem
TDP1 cell CPT = qHTS for Inhibitors of human tyrosyl-DNA phosphodiesterase 1 (TDP1): qHTS in cells in presence of CPT | Potency, µM (series often up to 46.2 µM), inactives show top-dose activity change, negative = growth inhibition, actives largely listed as inhibitors | chicken DT40 Tdp1-/-;hTDP1 cells + 20 nM CPT, ATP luminescence, 48 h | 420,000 tested, 12% active | AID 686979, 2013; also: potency is read from the fitted curve at half-maximal effect; % is scaled to controls: 0 for no effect and ±100 for the full control effect; nearly all actives have a fitted effect of over 55% in size
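Chicken DT40 Tdp1-/- cells complemented with human TDP1, 400 cells/well, exposed to compounds plus 20 nM camptothecin for at least 48 h at 37 C; viability read as ATP content by CellTiter-Glo luminescence.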
IL-1B inflam inh = qHTS for Inhibitors of Inflammasome Signaling: IL-1-beta AlphaLISA Primary Screen. 360,000 tested, 4.7% active. THP-1 LPS/ATP IL-1B secretion, AlphaLISA, 16 h; stronger effect = lower value. AID 743279, 2014. activity change, % at 57.5 µM; in the data active = activity change below about -50%; inconclusive = mostly about -30% to -49%; also: % is scaled to controls: 0 for no effect and ±100 for the full control effect
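THP-1 cells pretreated 1 hr with compounds (up to 57.5 uM final), then stimulated with LPS (250 ng/mL final) plus ATP (1.25 mM final); secreted IL-1B measured by AlphaLISA after 16 hr, decreased signal indicating inhibition.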
TDP1 cell noCPT = qHTS for Inhibitors of human tyrosyl-DNA phosphodiesterase 1 (TDP1): qHTS in cells in absence of CPT; Potency, µM (highest dose often 46.2 µM), for the others: top-dose activity change, negative = growth inhibition, most hits filed as inhibitors; 420,000 tested, 15% active; AID 686978, 2013; DT40 Tdp1-/- hTDP1 cells, no CPT, ATP luminescence, 48 h; also: potency is read from the fitted curve at half-maximal effect; % is scaled to controls: 0 for no effect and ±100 for the full control effect; nearly all actives have a fitted effect of over 55% in size
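Luminescent ATP content (CellTiter-Glo) served as the growth readout. Knockout chicken DT40 cells expressing human TDP1 were exposed to compounds without camptothecin for a minimum 48 hr at 37 °C.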
TGFb SMAD3 inh = qHTS for Inhibitors of TGF-b. 410,000 tested, 1.2% active. HepG2 CAGA-GFP TGF-b/SMAD3 reporter, GFP fluorescence, 18 h; TGF-beta stimulated, 500 pg/mL final. Potency, µM (titrated, usually from 46.1 µM), inactives show top-dose activity, negative = inhibition, most hits filed as inhibitors; also: potency is read from the fitted curve at half-maximal effect; % is scaled to controls: 0 for no effect and ±100 for the full control effect; nearly all actives have a fitted effect of over 65% in size
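HEPG2 CAGA-GFP cells (1000/well, DMEM with 1% FBS) were pre-incubated 2 h at 37 degrees C, given compound by pin tool, then stimulated with TGF-beta at 500 pg/mL final for 18 h before per-cell GFP fluorescence imaging.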
HepG2 viability = qHTS for Inhibitors of TGF-b: Cytotox Counterscreen. HepG2 CAGA-GFP viability, ATP luminescence, 18 h. Potency, µM (doses to about 46.1 µM), for the others: top-dose activity change, negative = cytotoxicity, most hits filed as cytotoxic. 410,000 tested, 0.76% active; also: potency is read from the fitted curve at half-maximal effect
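CellTiter-Glo luminescence gave cytotoxicity after 18 hours at 37 degrees C. The cells were HepG2 CAGA-GFP in 1% FBS DMEM, stimulated with 500 pg/mL TGF-beta after compound addition. %Activity was normalised to no-cell wells (complete cell-killing) and DMSO (no toxicity), and curves were fitted and classified.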
TDP1 block = qHTS Assay for Inhibitors of Tyrosyl-DNA Phosphodiesterase (TDP1); Tyrosyl-DNA phosphodiesterase 1 (Homo sapiens), Q9NUW8; recombinant TDP1, AlphaScreen DNA substrate cleavage; Potency, µM (doses to about 130 µM), for the others: at the highest dose activity change, negative = inhibition, actives largely listed as inhibitors; 350,000 tested, 0.28% active; also: potency is read from the fitted curve at half-maximal effect; % is scaled to controls: 0 for no effect and ±100 for the full control effect; nearly all actives have a fitted effect of over 40% in size
Target sequence (Q9NUW8 whole entry, looked up): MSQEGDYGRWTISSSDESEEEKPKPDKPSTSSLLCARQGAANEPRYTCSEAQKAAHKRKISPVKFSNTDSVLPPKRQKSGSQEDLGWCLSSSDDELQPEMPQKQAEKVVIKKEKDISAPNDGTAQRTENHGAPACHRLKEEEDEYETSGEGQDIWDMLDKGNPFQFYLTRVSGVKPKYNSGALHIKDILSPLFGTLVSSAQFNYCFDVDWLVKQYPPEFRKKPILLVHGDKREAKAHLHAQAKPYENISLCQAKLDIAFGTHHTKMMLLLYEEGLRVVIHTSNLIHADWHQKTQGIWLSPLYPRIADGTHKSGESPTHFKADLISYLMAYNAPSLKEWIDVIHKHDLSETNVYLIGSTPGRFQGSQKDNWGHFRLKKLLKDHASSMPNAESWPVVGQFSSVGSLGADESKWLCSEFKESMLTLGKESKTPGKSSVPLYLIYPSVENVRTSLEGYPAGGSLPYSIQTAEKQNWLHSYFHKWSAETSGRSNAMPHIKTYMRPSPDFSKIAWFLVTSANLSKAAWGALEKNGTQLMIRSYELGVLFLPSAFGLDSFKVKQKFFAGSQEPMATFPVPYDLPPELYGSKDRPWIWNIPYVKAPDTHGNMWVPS
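Signal: AlphaScreen proximity between streptavidin donor and anti-FITC acceptor beads on intact substrate. Reaction: Tdp1 1 nM, substrate 15 nM final, 5 min RT after 15 min compound preincubation.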
* marks the source's active call; other numbers are inactive results; [ ] = remark or other dose. A selection: hits, their analogues and other compounds. The true share with any hit is near 19%. Unless noted, calls follow the shape of the dose curve; as a rule, active = well fitted curve in the direction sought with a large enough effect; inconclusive = small, poorly fitted or top-dose-only effect, or another doubt; inactive = no such curve, though single readings can be large; an effect the other way counts as inactive or inconclusive.

Results for COc1ccc(-c2n(CC(=O)OC3CC(C)CCC3C(C)C)c3ccccc3[n+]2C)cc1 (configuration not stated) ?
TDP1 cell CPT: 0.46µM*; IL-1B inflam inh: -201*; TDP1 cell noCPT: 0.41µM*; TGFb SMAD3 inh: 5µM*; HepG2 viability: 11µM*; TDP1 block: 3%

How did Cc1ccc(NC(=O)C(C)OC(=O)Cn2cnc3ccccc3c2=O)cc1 (configuration not stated) do in these assays?
TDP1 cell CPT: -9%; IL-1B inflam inh: 0; TDP1 cell noCPT: -9%; TGFb SMAD3 inh: -1%; HepG2 viability: -4%

What do the screens show for `CCOC(=O)c1cc2c(C)n(-c3ccc(N(C)C)cc3)c(C)c2cc(C(=O)OCC)c1=O`?
TDP1 cell CPT: inconclusive; IL-1B inflam inh: 5; TDP1 cell noCPT: inconclusive; TGFb SMAD3 inh: 14%; HepG2 viability: 7%; TDP1 block: 4%

What do the screens show for `CCCCN1CC(COCc2ccccc2)Oc2cccc(Oc3ccccc3)c2S1(=O)=O` (configuration not stated)?
TDP1 cell CPT: inconclusive; IL-1B inflam inh: 0; TDP1 cell noCPT: 18µM*; TGFb SMAD3 inh: -13%; HepG2 viability: -4%

Results for CCCCCn1cc2c(c1-c1ccc(Br)cc1)c(=O)n(C)c(=O)n2C ?
TDP1 cell CPT: 18µM*; TDP1 cell noCPT: 21µM*; TGFb SMAD3 inh: inconclusive; HepG2 viability: -23%; TDP1 block: 9%

How did COc1cc(C(=O)Oc2ccc3c(OC)c4ccoc4nc3c2OC)cc(OC)c1OC do in these assays?
TDP1 cell CPT: -9%[9.04 µM]; TDP1 cell noCPT: 5%[9.04 µM]; TDP1 block: 5%

What do the screens show for `COc1ccc(C(=O)CSc2nc3cc(C(=O)NC4CCCC4)ccc3c(=O)n2CC2CCCO2)cc1` (configuration not stated)?
TDP1 cell CPT: inconclusive; TDP1 cell noCPT: inconclusive; TGFb SMAD3 inh: -11%; HepG2 viability: -5%; TDP1 block: -3%

Results for C[C@H](CO)N1C[C@H](C)[C@@H](CN(C)CC2CCCCC2)Oc2ccc(NC(=O)Cn3cnnn3)cc2C1=O ?
TDP1 cell CPT: -15%; IL-1B inflam inh: 6; TDP1 cell noCPT: 1%; TGFb SMAD3 inh: 7%; HepG2 viability: 1%; TDP1 block: 0%

Results for CCCn1c(SCC(=O)Nc2ccc(NC(=O)CC)cc2)nc2c1c(=O)n(C)c(=O)n2C ?
TDP1 cell CPT: 0%; IL-1B inflam inh: -7; TDP1 cell noCPT: 21µM*; TGFb SMAD3 inh: 2%; HepG2 viability: 4%; TDP1 block: 4%

What do the screens show for `COc1ccc2c(c1)O[C@@H](c1cccc(C(F)(F)F)c1)[C@H](OC(=O)Nc1ccc(C)c(Br)c1)C2=O`?
TDP1 block: 6%

How did CC(C)C(=O)Nc1nc(-c2ccc3c(c2)CCN3C(=O)C2CC2)cs1 do in these assays?
TDP1 cell CPT: 12µM*; IL-1B inflam inh: -12; TDP1 cell noCPT: 13µM*; TGFb SMAD3 inh: 3%; HepG2 viability: -3%; TDP1 block: 5%[0.0935 µM]

How did CC(C)c1ccc(/C=c2\sc3nc(-c4ccncc4)nn3c2=O)cc1 do in these assays?
TDP1 cell CPT: inconclusive; IL-1B inflam inh: 6; TDP1 cell noCPT: 12µM*; TGFb SMAD3 inh: 8%; HepG2 viability: 15%; TDP1 block: 4%

What do the screens show for `Cc1ccc(C(=O)COC(=O)C2C3C=CC(C3)C2C(=O)OCC(=O)c2ccc(C)c(C)c2)cc1C` (configuration not stated)?
TDP1 cell CPT: inconclusive; IL-1B inflam inh: -53*; TDP1 cell noCPT: inconclusive; TGFb SMAD3 inh: inconclusive; HepG2 viability: -11%; TDP1 block: 4%
